STK33 inh: human STK33 kinase inhibition. 0.44% of 27,000 active. inhibition, % at 12.5 µM. AID 2322. ADP-Glo luminescence, MBP substrate. Q9BYT3; in the data active = inhibition above about 20%; inconclusive = no clear call, values can overlap the other calls
Target sequence (Q9BYT3 whole entry, looked up): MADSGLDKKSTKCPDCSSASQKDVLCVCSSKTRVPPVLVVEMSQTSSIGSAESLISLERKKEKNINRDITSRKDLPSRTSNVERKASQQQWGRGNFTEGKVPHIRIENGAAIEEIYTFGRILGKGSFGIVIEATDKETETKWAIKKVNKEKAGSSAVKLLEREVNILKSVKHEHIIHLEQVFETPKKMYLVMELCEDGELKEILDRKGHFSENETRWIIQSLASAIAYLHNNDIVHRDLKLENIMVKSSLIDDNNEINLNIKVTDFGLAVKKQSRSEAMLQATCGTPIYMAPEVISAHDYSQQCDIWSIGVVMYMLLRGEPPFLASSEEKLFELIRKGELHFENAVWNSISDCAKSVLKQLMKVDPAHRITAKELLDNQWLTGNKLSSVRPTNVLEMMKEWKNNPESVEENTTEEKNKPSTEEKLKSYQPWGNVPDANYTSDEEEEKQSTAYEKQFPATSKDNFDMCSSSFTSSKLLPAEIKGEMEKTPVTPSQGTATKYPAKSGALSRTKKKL
p53 PUMA act: mutant p53 pathway reactivation; SW480 PUMA-promoter luciferase; activation, % at 9.98 µM; 1.5% of 28,000 active; AID 624151; in the data active = activation above about 52%; inconclusive = no clear call, values can overlap the other calls
NOMO-1 viab: STK33 inhibitor candidate reducing NOMO-1 cell viability. NOMO-1 AML viability, CellTiter-Glo luminescence, 72 h. inhibition, % (concentration not given with the values). 7.5% of 37,000 active. AID 2330; in the data active = inhibition above about 80%; inconclusive = no clear call, values can overlap the other calls
MITF inhib: inhibitors of MITF; inhibition, % (test concentration not listed); TRPM1 promoter luciferase, luminescence, 24 h; AID 2240; 0.28% of 37,000 active; in the data active = inhibition above about 85%; inconclusive = no clear call, values can overlap the other calls; inactive = below about 68%;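 also: human melanocyte line stably carrying TRPM1 promoter luciferase reporter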
Large screens that a line does not name were inactive. The full list was thinned out, with hits kept by preference.

COc1ccc(NC(=O)Nc2ccc3c(c2)C(=O)N([C@@H](C)CO)C[C@H](C)[C@@H](CN(C)Cc2ccc(-c4ccccc4)cc2)O3)cc1	NOMO-1 viab 82 (no result: p53 PUMA act)
COC(=O)NCC12CC3CC(CC(C3)C1)C2	none (no result: p53 PUMA act)
Cc1cccc(C)c1OCC(=O)Nc1cccc(NC(=O)c2ccco2)c1	none
C[C@@H]1CN([C@H](C)CO)C(=O)Cc2cc(NS(=O)(=O)c3ccc(F)cc3)ccc2O[C@@H]1CN(C)Cc1ccc(Oc2ccccc2)cc1	NOMO-1 viab 115 (no result: p53 PUMA act)
COc1cccc(NC(N)=O)c1	none (no result: p53 PUMA act)
C[C@H]1CN([C@@H](C)CO)C(=O)Cc2cc(NS(=O)(=O)c3ccc(F)cc3)ccc2O[C@@H]1CN(C)Cc1ccc(-c2ccccc2)cc1	NOMO-1 viab 122.5 (no result: p53 PUMA act)
CN(c1cccc(NS(=O)(=O)c2ccc3c(c2)OCCO3)c1)S(C)(=O)=O	none
COc1ccc(S(=O)(=O)Nc2ccc3c(c2)C(=O)N([C@@H](C)CO)C[C@@H](C)[C@H](CN(C)Cc2ccc(C(F)(F)F)cc2)O3)cc1	NOMO-1 viab 113
C[C@@H]1CN([C@H](C)CO)C(=O)Cc2cc(NS(=O)(=O)c3ccc(F)cc3)ccc2O[C@@H]1CN(C)Cc1ccccc1	none (no result: p53 PUMA act)
Cc1ccc(S(=O)(=O)N(C)C[C@@H]2Oc3ccc(NC(=O)Nc4ccc(F)cc4)cc3CC(=O)N([C@H](C)CO)C[C@@H]2C)cc1	NOMO-1 viab 127 (no result: p53 PUMA act)
COC(=O)c1c(NC(=O)COc2cc(C)ccc2C)sc2c1CCC2	none
Cc1cc(I)cnc1NC(=S)NC(=O)c1ccco1	p53 PUMA act 76
C=C1CCC2(C(=O)O)CCC3(C)C(=CCC4C5(C)C[C@@H](O)[C@H](O)C(C)(CO)C5CCC43C)C2C1C (some centres not stated)	none (no result: NOMO-1 viab, MITF inhib)
Cc1ccc(C)c(NS(=O)(=O)c2ccccc2)c1	none (no result: STK33 inh, p53 PUMA act)
C[C@@H]1CN([C@@H](C)CO)C(=O)Cc2cc(NS(=O)(=O)c3ccccc3)ccc2O[C@@H]1CN(C)Cc1ccc(-c2ccccc2)cc1	none (no result: p53 PUMA act)
C[C@H](CO)N1C[C@H](C)[C@H](CN(C)C(=O)Nc2ccc(C(F)(F)F)cc2)Oc2c(NC(=O)NC3CCCCC3)cccc2C1=O	NOMO-1 viab 106 (no result: STK33 inh)
O=C(O)CC1CCC(CC(O)/C=C\C/C=C\CCCCCO)O1 (configuration not stated)	NOMO-1 viab 117 (no result: p53 PUMA act)
COc1ccc(S(=O)(=O)Nc2ccc3c(c2)CC(=O)N([C@@H](C)CO)C[C@H](C)[C@H](CN(C)Cc2ccc(-c4ccccc4)cc2)O3)cc1	NOMO-1 viab 90 (no result: p53 PUMA act)
Cc1cccc(C)c1OCC(=O)Nc1ccccc1C(=O)Nc1ccc(C(=O)O)cc1	none
C[C@@H]1CN([C@H](C)CO)C(=O)Cc2cc(NC(=O)Nc3ccc(F)cc3)ccc2O[C@H]1CN(C)Cc1ccc(Oc2ccccc2)cc1	NOMO-1 viab 123 (no result: p53 PUMA act)
C[C@H]1CN([C@@H](C)CO)C(=O)c2cc(NC(=O)Nc3ccccc3)ccc2O[C@@H]1CN(C)Cc1ccc(Oc2ccccc2)cc1	NOMO-1 viab 97 (no result: STK33 inh, p53 PUMA act)
COc1ccc(-c2cc(C(=O)OCc3ccco3)c3ccccc3n2)cc1OC	none
COC(=O)COc1cccc(NC(=O)c2ccc(Br)cc2)c1	NOMO-1 viab 119.4
C[C@H]1CN([C@@H](C)CO)C(=O)Cc2cc(N(C)C)ccc2O[C@H]1CN(C)Cc1ccccc1	none
COc1ccc(S(=O)(=O)Nc2ccc3c(c2)CC(=O)N([C@@H](C)CO)C[C@H](C)[C@@H](CN(C)Cc2ccc(-c4ccccc4)cc2)O3)cc1	NOMO-1 viab 125 (no result: p53 PUMA act)
C[C@@H]1CN([C@@H](C)CO)C(=O)Cc2cc(NC(=O)Nc3ccc(C(F)(F)F)cc3)ccc2O[C@@H]1CN(C)Cc1ccc(-c2ccccc2)cc1	none (no result: STK33 inh)
O=C(CC1(O)C(=O)N(C/C=C/c2ccccc2)c2ccccc21)c1ccccn1 (configuration not stated)	NOMO-1 viab 123.1
Cc1ccc(S(=O)(=O)N(C)C[C@@H]2Oc3ccc(NC(=O)C4CC4)cc3CC(=O)N([C@@H](C)CO)C[C@@H]2C)cc1	NOMO-1 viab 84
COc1ccc(S(=O)(=O)Nc2ccc3c(c2)C(=O)N([C@H](C)CO)C[C@H](C)[C@H](CN(C)C(=O)Nc2ccc(C(F)(F)F)cc2)OCCCC[C@@H](C)O3)cc1	NOMO-1 viab 134 (no result: p53 PUMA act)
C[C@@H]1CN([C@@H](C)CO)C(=O)c2cccc(NC(=O)Nc3ccc4c(c3)OCO4)c2O[C@@H]1CN(C)Cc1ccc(C(=O)O)cc1	none (no result: STK33 inh, p53 PUMA act)
C[C@@H]1CCCCO[C@@H](CN(C)C(=O)C2CCCCC2)[C@@H](C)CN([C@H](C)CO)C(=O)c2cc(NS(=O)(=O)c3ccccc3)ccc2O1	NOMO-1 viab 101
C[C@@H]1CN([C@H](C)CO)C(=O)c2cccc(NC(=O)Nc3cccc4ccccc34)c2O[C@H]1CN(C)C(=O)NC1CCCCC1	NOMO-1 viab inconclusive
C[C@H]1CN([C@@H](C)CO)C(=O)c2cc(NC(=O)Nc3cccc4ccccc34)ccc2O[C@@H]1CN(C)Cc1ccc(Cl)c(Cl)c1	NOMO-1 viab 109 (no result: STK33 inh, p53 PUMA act)
O=c1cc(-c2ccccc2)oc2cc(O)cc(O)c12	STK33 inh 33.1 (no result: p53 PUMA act)
COc1ccc(S(=O)(=O)Nc2ccc3c(c2)C(=O)N([C@H](C)CO)C[C@@H](C)[C@H](CN(C)Cc2ccc(-c4ccccc4)cc2)O3)cc1	none (no result: p53 PUMA act)
COc1ccc(CN(C)C[C@H]2Oc3ccc(NS(=O)(=O)c4ccc(OC)cc4)cc3C(=O)N([C@@H](C)CO)C[C@H]2C)cc1	none (no result: STK33 inh)
COc1cccc(NC(=O)CSc2nnc(-c3ccc(Cl)cc3)n2-c2cccc(C)c2)c1	NOMO-1 viab 122.9, MITF inhib inconclusive
Cc1ccc(S(=O)(=O)N(C)C[C@@H]2Oc3ccc(NC(=O)Nc4ccccc4)cc3CC(=O)N([C@H](C)CO)C[C@@H]2C)cc1	NOMO-1 viab 100 (no result: STK33 inh, p53 PUMA act)
C[C@H](CO)N1C[C@H](C)[C@H](CN(C)Cc2ccc(Oc3ccccc3)cc2)Oc2c(NC(=O)Nc3ccc4c(c3)OCO4)cccc2C1=O	NOMO-1 viab 116.3 (no result: STK33 inh, p53 PUMA act)
COc1cc(-c2nnc(SCC(N)=O)n2C)cc(OC)c1OC	none
CCOC(=O)c1nnn2c1nc(N(Cc1ccccc1)Cc1ccccc1)c1ccccc12	none (no result: STK33 inh, p53 PUMA act)
C[C@@H]1CN([C@@H](C)CO)C(=O)Cc2cc(NS(=O)(=O)c3ccc(F)cc3)ccc2O[C@@H]1CN(C)Cc1ccc(C(F)(F)F)cc1	NOMO-1 viab 102.6 (no result: p53 PUMA act)
C[C@H]1CN([C@@H](C)CO)C(=O)Cc2cc(NC(=O)Nc3ccc(F)cc3)ccc2O[C@H]1CN(C)Cc1ccccc1	none (no result: p53 PUMA act)
C[C@@H]1CN([C@H](C)CO)C(=O)c2cc(NC(=O)Nc3cccc4ccccc34)ccc2O[C@@H]1CN(C)Cc1ccccc1	none (no result: STK33 inh, p53 PUMA act)
C[C@H]1CN([C@@H](C)CO)C(=O)Cc2cc(NC(=O)Nc3ccc(C(F)(F)F)cc3)ccc2O[C@H]1CN(C)C(=O)Nc1ccc2c(c1)OCO2	none (no result: p53 PUMA act)
C/C=C(\C)C(=O)O[C@@H]1c2c(ccc3ccc(=O)oc23)OC(C)(C)[C@@H]1OC(C)=O	none

Source: PubChem
